# Results taken from PubChem BioAssay (EPA / NIEHS).
# Results filed as inconclusive are left out. Activity calls are given as the source filed them. The calls were made as follows, unless noted: active = hit-call score of the fitted dose curve at least 0.9, where 1 is the maximum; inactive = score below 0.9.
# What was measured:
# [1] = biological target: Hepatocyte nuclear factor 4-alpha (Homo sapiens) (UniProt P41235); assay: ATG_HNF4a_TRANS: Attagene TRANS-FACTORIAL HepG2 Assay for human Hepatocyte Nuclear Factor 4 alpha (HNF4a) (AID 2282982; active = hit-call score of the fitted dose curve at least 0.9, where 1 is the maximum); details: HepG2 HNF4a transactivation reporter, mRNA readout
# Sequence of Hepatocyte nuclear factor 4-alpha (Homo sapiens) (P41235 whole entry, looked up, the tested form may be a part): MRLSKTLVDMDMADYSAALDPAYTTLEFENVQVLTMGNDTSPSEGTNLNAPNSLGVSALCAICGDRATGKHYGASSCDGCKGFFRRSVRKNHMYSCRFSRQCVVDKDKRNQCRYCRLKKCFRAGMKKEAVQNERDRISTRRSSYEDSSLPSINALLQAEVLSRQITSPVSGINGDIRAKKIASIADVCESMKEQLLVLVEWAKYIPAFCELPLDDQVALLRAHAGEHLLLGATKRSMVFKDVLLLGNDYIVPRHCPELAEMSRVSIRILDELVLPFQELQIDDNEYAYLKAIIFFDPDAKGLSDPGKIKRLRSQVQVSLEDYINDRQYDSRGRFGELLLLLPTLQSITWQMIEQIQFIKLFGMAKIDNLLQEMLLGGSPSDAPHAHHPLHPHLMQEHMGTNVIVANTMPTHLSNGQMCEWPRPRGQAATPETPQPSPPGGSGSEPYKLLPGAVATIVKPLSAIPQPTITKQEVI
# Summary of the method: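 Gain-of-signal mRNA induction, relative to DMSO vehicle, was read after 24 h compound treatment of HepG2 cells bearing transfected GAL4-UAS reporters. Detection used RT-PCR, 6-FAM primer extension and capillary electrophoresis.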
# [2] = ATG_M_06_TRANS: Attagene TRANS-FACTORIAL HepG2 Assay for M06 Transcription Factor (Internal Marker) (AID 2282983; active = hit-call score of the fitted dose curve at least 0.9, where 1 is the maximum); details: HepG2 Attagene TRANS M06 internal marker reporter
# Summary of the method: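 HepG2 cells transiently transfected with GAL4-UAS multiple reporter units, dosed 24 h. Reporter RNA reverse-transcribed, PCR-amplified, 6-FAM-labeled, HpaI-digested and quantified by capillary electrophoresis; this internal-marker signal fitted upward relative to DMSO.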
# [3] = ATG_M_32_TRANS: Attagene TRANS-FACTORIAL HepG2 Assay for M32 Transcription Factor (Internal Marker) (AID 2282984; active = hit-call score of the fitted dose curve at least 0.9, where 1 is the maximum;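 also: transcript level of a background control reporter unit measured by RT-PCR and capillary electrophoresis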); details: HepG2 Attagene TRANS M32 internal marker reporter
# Summary of the method: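 Capillary electrophoresis of 6-FAM-labelled reporter fragments gives the signal; data fitted for gain over DMSO negative control. Source: HepG2 cells bearing transient multiple reporter transcription units, 24 h exposure.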
# [4] = biological target: Nuclear respiratory factor 1 (Homo sapiens) (UniProt Q16656); assay: ATG_NRF1_CIS: Attagene CIS-FACTORIAL HepG2 Assay for human Nuclear Respiratory Factor 1 (NRF1) Orphan Gene (AID 2282987); details: HepG2 NRF1 cis-element reporter, Attagene multiplex; actives raise or lower the signal
# Sequence of Nuclear respiratory factor 1 (Homo sapiens) (Q16656 whole entry, looked up): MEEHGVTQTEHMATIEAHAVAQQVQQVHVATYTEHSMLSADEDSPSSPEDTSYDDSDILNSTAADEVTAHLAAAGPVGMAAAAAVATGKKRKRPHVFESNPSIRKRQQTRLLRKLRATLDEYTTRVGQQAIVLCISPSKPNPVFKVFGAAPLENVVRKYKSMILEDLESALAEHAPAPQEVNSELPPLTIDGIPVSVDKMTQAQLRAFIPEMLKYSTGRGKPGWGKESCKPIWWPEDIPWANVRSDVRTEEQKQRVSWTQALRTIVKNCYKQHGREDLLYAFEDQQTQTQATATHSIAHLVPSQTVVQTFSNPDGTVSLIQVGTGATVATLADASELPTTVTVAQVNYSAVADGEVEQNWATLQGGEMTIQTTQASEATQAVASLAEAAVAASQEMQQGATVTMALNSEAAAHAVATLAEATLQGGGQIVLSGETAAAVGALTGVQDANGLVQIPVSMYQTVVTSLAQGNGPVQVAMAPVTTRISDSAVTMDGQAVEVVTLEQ
# Summary of the method: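 HepG2 cells transiently transfected with multiple cis-regulated reporter units, exposed 24 h. Reporter mRNAs measured by RT-PCR, fluorescent labelling, HpaI digestion and capillary electrophoresis; bidirectional fitting against DMSO.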
# [5] = ATG_NFI_CIS: Attagene CIS-FACTORIAL HepG2 Assay for human Nuclear Factor I (NFI) (AID 2282989); details: HepG2 cis-regulatory reporter, NFI response element transcription; actives raise or lower the signal
# Summary of the method: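 Transfected HepG2 liver cells, exposed 24 h, supplied total RNA for oligo(dT) reverse transcription and reporter-specific PCR. Labelled, HpaI-cut fragments were sized by capillary electrophoresis; DMSO set the baseline for bidirectional fitting.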
# [6] = biological target: Myc proto-oncogene protein (Homo sapiens) (UniProt P01106); assay: ATG_Myc_CIS: Attagene CIS-FACTORIAL HepG2 Assay for human Myelocytomatosis (Myc) Proto-Oncogene Transcription Factor (AID 2282990); details: HepG2, Attagene cis-reporter transcription factor activity; actives raise or lower the signal
# Sequence of Myc proto-oncogene protein (Homo sapiens) (P01106 whole entry, looked up, the tested form may be a part): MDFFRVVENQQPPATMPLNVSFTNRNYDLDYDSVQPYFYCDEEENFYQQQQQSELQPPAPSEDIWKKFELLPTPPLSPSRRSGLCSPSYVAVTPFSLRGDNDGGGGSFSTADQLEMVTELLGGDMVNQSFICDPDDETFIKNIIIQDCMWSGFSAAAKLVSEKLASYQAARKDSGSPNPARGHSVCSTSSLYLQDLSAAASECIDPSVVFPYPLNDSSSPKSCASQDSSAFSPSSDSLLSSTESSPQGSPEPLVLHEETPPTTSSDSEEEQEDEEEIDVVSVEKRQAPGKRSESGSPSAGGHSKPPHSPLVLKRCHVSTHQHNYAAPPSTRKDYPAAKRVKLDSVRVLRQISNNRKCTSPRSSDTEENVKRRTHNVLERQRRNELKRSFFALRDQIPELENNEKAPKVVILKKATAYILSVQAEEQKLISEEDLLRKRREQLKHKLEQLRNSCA
# Summary of the method: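 Fluorescence intensity of reporter-specific cDNA fragments, separated by capillary electrophoresis, gives the signal. Transfected HepG2 cells carrying cis-promoter reporter constructs are incubated with compound for 24 h; DMSO serves as baseline.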
# [7] = ATG_NF_kB_CIS: Attagene CIS-FACTORIAL HepG2 Assay for human Nuclear Factor Kappa B (NF-kB) (AID 2282991); details: HepG2 Attagene cis-factorial NF-kB reporter mRNA; actives raise or lower the signal
# Summary of the method: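 HepG2 cells transfected with cis-promoter-driven reporter units, so endogenous transcription factor activity is measured. Reporter mRNA quantified 24 h after dosing by RT-PCR and capillary electrophoresis, with bidirectional fitting against DMSO.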
# [8] = biological target: Oxysterols receptor LXR-beta (Homo sapiens) (UniProt P55055); assay: ATG_LXRb_TRANS: Attagene TRANS-FACTORIAL HepG2 Assay for human Liver X Receptor beta (LXRb) (AID 2282981; active = hit-call score of the fitted dose curve at least 0.9, where 1 is the maximum); details: HepG2 Attagene TRANS GAL4-LXRb reporter, mRNA
# Sequence of Oxysterols receptor LXR-beta (Homo sapiens) (P55055 whole entry, looked up, the tested form may be a part): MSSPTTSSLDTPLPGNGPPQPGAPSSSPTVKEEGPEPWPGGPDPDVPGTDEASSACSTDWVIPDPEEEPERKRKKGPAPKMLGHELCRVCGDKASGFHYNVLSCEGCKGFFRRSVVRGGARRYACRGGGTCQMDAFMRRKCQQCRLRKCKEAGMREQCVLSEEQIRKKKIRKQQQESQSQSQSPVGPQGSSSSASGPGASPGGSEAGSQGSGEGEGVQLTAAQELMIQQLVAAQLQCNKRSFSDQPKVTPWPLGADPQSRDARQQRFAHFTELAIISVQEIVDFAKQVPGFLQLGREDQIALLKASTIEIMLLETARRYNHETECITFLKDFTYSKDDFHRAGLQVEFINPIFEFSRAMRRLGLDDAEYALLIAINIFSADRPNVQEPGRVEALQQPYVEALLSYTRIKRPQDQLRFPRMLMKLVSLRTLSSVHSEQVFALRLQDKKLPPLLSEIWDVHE
# Summary of the method: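 Gain-of-signal mRNA reporter endpoint, DMSO as negative control. Transiently transfected HepG2 cells carrying the NR-Gal4 chimera and GAL4-UAS reporter units were treated 24 h; transcripts quantified by RT-PCR and capillary electrophoresis fluorescence.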
# [9] = biological target: Transcriptional activator Myb (Homo sapiens) (UniProt P10242); assay: ATG_Myb_CIS: Attagene CIS-FACTORIAL HepG2 Assay for human Myeloblastosis (Myb) Proto-Oncogene Transcription Factor (AID 2282986); details: HepG2 Attagene CIS-FACTORIAL Myb reporter transcription; actives raise or lower the signal
# Sequence of Transcriptional activator Myb (Homo sapiens) (P10242 whole entry, looked up): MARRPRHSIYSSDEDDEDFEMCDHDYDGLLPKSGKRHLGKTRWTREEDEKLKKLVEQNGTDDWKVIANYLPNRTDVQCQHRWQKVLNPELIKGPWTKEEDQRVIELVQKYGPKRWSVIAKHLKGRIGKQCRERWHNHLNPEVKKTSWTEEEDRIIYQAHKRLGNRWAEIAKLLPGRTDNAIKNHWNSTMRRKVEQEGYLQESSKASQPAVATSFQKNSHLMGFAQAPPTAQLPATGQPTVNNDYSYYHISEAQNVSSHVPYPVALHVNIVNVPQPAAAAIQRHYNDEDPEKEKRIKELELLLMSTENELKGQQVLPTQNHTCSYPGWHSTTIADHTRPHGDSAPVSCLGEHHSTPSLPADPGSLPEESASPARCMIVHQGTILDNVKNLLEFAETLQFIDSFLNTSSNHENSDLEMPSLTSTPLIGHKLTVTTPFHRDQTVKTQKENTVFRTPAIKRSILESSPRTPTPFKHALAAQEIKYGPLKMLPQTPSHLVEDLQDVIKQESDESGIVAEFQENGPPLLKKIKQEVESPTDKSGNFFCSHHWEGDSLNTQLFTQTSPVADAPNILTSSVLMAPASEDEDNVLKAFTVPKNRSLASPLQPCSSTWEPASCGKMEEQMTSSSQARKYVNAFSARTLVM
# Summary of the method: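 Transiently transfected HepG2 cells carrying a multiplexed cis-promoter reporter set report endogenous Myb activity after 24 h compound exposure. Reporter mRNA is read by RT-PCR with capillary electrophoresis of fluorescent products, fitted bidirectionally against DMSO.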
# [10] = biological target: Nuclear receptor subfamily 4 group A member 2 (Homo sapiens) (UniProt P43354); assay: ATG_NURR1_TRANS: Attagene TRANS-FACTORIAL HepG2 Assay for human Nuclear Receptor Related Protein 1 (NURR1) (AID 2282985; active = hit-call score of the fitted dose curve at least 0.9, where 1 is the maximum); details: HepG2 Attagene TRANS reporter, mRNA readout
# Sequence of Nuclear receptor subfamily 4 group A member 2 (Homo sapiens) (P43354 whole entry, looked up): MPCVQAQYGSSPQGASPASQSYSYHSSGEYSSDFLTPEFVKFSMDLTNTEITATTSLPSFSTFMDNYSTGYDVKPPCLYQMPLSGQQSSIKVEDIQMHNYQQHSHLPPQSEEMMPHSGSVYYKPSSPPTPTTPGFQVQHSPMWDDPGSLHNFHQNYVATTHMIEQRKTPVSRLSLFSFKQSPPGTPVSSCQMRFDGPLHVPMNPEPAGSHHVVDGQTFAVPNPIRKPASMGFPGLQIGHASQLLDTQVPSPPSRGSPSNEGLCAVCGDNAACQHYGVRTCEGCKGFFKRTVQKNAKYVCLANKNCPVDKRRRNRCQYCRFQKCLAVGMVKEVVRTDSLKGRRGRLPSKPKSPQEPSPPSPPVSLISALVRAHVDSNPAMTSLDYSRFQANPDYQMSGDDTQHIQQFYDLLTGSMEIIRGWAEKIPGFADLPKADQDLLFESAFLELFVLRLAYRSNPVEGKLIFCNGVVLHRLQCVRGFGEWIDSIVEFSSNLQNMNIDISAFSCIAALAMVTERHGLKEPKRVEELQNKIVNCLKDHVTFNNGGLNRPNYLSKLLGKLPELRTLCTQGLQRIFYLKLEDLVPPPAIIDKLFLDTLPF
# Summary of the method: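 HepG2 / transient MRTU transfection / 24 h compound exposure / RT-PCR + CE fluorescence of reporter mRNA / gain-of-signal vs DMSO.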
smiles,measurement,setting,value
CCNc1nc(NCC)nc(SC)n1,outcome,[1],inactive
same,outcome,[2],inactive
same,outcome,[3],inactive
same,outcome,[4],inactive
same,outcome,[5],inactive
same,outcome,[6],inactive
same,outcome,[7],inactive
Cc1cc(SCc2sc(-c3ccc(C(F)(F)F)c(F)c3)nc2C)ccc1OCC(=O)O,outcome,[8],inactive
same,outcome,[9],inactive
same,outcome,[4],inactive
same,outcome,[5],inactive
same,outcome,[6],inactive
same,outcome,[7],inactive
OC(c1ccc(Cl)cc1)(c1ccc(Cl)cc1)c1cccnc1,outcome,[1],inactive
same,outcome,[2],inactive
same,outcome,[10],inactive
same,outcome,[9],inactive
same,outcome,[4],inactive
same,outcome,[5],inactive
same,outcome,[6],inactive
same,outcome,[7],inactive
CC(F)(F)CC(F)(F)F,outcome,[1],inactive
same,outcome,[2],inactive
same,outcome,[3],inactive
same,outcome,[9],inactive
same,outcome,[4],inactive
same,outcome,[5],inactive
same,outcome,[6],inactive
same,outcome,[7],inactive
O=c1nc(O)n(Cl)c(=O)n1Cl,outcome,[1],inactive
same,outcome,[2],inactive
same,outcome,[3],inactive
same,outcome,[10],inactive
same,outcome,[9],inactive
same,outcome,[4],inactive
same,outcome,[5],inactive
same,outcome,[6],inactive
CCC(C)(C#N)N=NC(C)(C#N)CC (configuration not stated),outcome,[1],inactive
same,outcome,[2],inactive
same,outcome,[3],inactive
same,outcome,[10],inactive
same,outcome,[9],inactive
same,outcome,[4],inactive
same,outcome,[5],inactive
same,outcome,[7],inactive
C[C@]12CC[C@@H](O)C[C@@H]1CC[C@@H]1[C@@H]2CC[C@]2(C)C(=O)CC[C@@H]12,outcome,[8],inactive
same,outcome,[9],inactive
same,outcome,[4],inactive
same,outcome,[5],inactive
same,outcome,[6],inactive
same,outcome,[7],inactive
CCC[CH2][Sn]([CH2]CCC)([CH2]CCC)[CH2]CCC,outcome,[8],inactive
same,AC50,[10],0.497 µM (active)
same,outcome,[9],inactive
same,outcome,[4],inactive
same,AC50,[5],17.3 µM (active)
same,outcome,[6],inactive
same,AC50,[7],11.1 µM (active)
ClCCN1CCOCC1,outcome,[1],inactive
same,outcome,[2],inactive
same,outcome,[3],inactive
same,outcome,[10],inactive
same,outcome,[9],inactive
same,outcome,[4],inactive
same,outcome,[5],inactive
same,outcome,[6],inactive
same,outcome,[7],inactive
O=[N+]([O-])c1ccccc1O,outcome,[1],inactive
same,outcome,[2],inactive
same,outcome,[3],inactive
same,outcome,[10],inactive
same,outcome,[9],inactive
same,outcome,[4],inactive
same,outcome,[5],inactive
same,outcome,[6],inactive
CC(C)[C@@H](Nc1ccc(C(F)(F)F)cc1Cl)C(=O)OC(C#N)c1cccc(Oc2ccccc2)c1 (some centres not stated),outcome,[1],inactive
same,outcome,[2],inactive
same,outcome,[10],inactive
same,outcome,[9],inactive
same,outcome,[4],inactive
same,outcome,[5],inactive
same,outcome,[6],inactive
same,outcome,[7],inactive
CC(C=O)Cc1ccc2c(c1)OCO2 (configuration not stated),outcome,[1],inactive
same,outcome,[2],inactive
same,outcome,[10],inactive
same,outcome,[9],inactive
same,outcome,[4],inactive
same,outcome,[5],inactive
same,outcome,[6],inactive
same,outcome,[7],inactive
CCOC(=O)CC(=O)CCl,outcome,[1],inactive
same,outcome,[2],inactive
same,outcome,[10],inactive
same,outcome,[4],inactive
same,outcome,[5],inactive
same,outcome,[6],inactive
same,AC50,[7],56.8 µM (active)
CCCCCCCCCCBr,outcome,[1],inactive
same,outcome,[3],inactive
same,outcome,[10],inactive
same,outcome,[9],inactive
same,outcome,[4],inactive
same,outcome,[5],inactive
same,outcome,[6],inactive
same,outcome,[7],inactive
O=C1c2ccccc2C(=O)C1C(=O)C(c1ccccc1)c1ccc(Cl)cc1 (configuration not stated),outcome,[1],inactive
same,AC50,[10],4.69 µM (active)
same,AC50,[9],173 µM (active)
same,outcome,[4],inactive
same,outcome,[5],inactive
same,AC50,[6],27.1 µM (active)
same,AC50,[7],26.3 µM (active)
CC(c1ccccc1)(c1ccc(O)cc1)c1ccc(O)cc1,outcome,[2],inactive
same,outcome,[3],inactive
same,AC50,[10],18.2 µM (active)
same,outcome,[9],inactive
same,outcome,[4],inactive
same,outcome,[5],inactive
same,outcome,[6],inactive
same,AC50,[7],14.6 µM (active)
Brc1ccc(Br)cc1,outcome,[1],inactive
same,outcome,[9],inactive
same,outcome,[4],inactive
same,outcome,[5],inactive
same,outcome,[6],inactive
O=C1C[C@@H]2OCC=C3CN4CC[C@]56c7ccccc7N1[C@H]5[C@H]2[C@H]3C[C@H]46,outcome,[2],inactive
same,outcome,[3],inactive
same,outcome,[10],inactive
same,outcome,[9],inactive
same,outcome,[4],inactive
same,outcome,[5],inactive
same,outcome,[6],inactive
same,outcome,[7],inactive
CC(C)(COCC1CO1)COCC1CO1 (configuration not stated),outcome,[1],inactive
same,outcome,[3],inactive
same,outcome,[9],inactive
same,outcome,[4],inactive
same,outcome,[5],inactive
same,outcome,[6],inactive
same,outcome,[7],inactive
O=S1(=O)OC(c2cc(Br)c(O)c(Br)c2)(c2cc(Br)c(O)c(Br)c2)c2ccccc21,outcome,[2],inactive
same,outcome,[3],inactive
same,outcome,[10],inactive
same,outcome,[9],inactive
same,outcome,[4],inactive
same,outcome,[5],inactive
same,outcome,[6],inactive
same,AC50,[7],93 µM (active)
CN(N=O)c1ccc([N+](=O)[O-])cc1,outcome,[2],inactive
same,outcome,[3],inactive
same,outcome,[10],inactive
same,outcome,[9],inactive
same,outcome,[4],inactive
same,outcome,[5],inactive
same,outcome,[6],inactive
same,outcome,[7],inactive
CCOP(=O)(OCC)SCCSCC,outcome,[2],inactive
same,outcome,[3],inactive
same,outcome,[10],inactive
same,outcome,[4],inactive
same,outcome,[5],inactive
same,outcome,[7],inactive
CCC[CH2][Sn]([Cl])([Cl])[CH2]CCC,outcome,[1],inactive
same,outcome,[2],inactive
same,outcome,[9],inactive
same,AC50,[4],778 nM (active)
same,AC50,[5],0.458 µM (active)
same,AC50,[7],1.99 µM (active)
CCCSP(=S)(OCC)Oc1ccc(Cl)cc1Cl (configuration not stated),outcome,[2],inactive
same,outcome,[3],inactive
same,outcome,[10],inactive
same,outcome,[4],inactive
same,outcome,[5],inactive
same,outcome,[6],inactive
same,outcome,[7],inactive
C=CC(=O)OCC(COC(=O)C=C)(COC(=O)C=C)COC(=O)C=C,AC50,[1],44.6 µM (active)
same,outcome,[2],inactive
same,AC50,[9],24.5 µM (active)
same,outcome,[4],inactive
same,outcome,[5],inactive
same,AC50,[7],1.96 µM (active)
Cc1ccc(OP(=O)(Oc2ccc(C)cc2C)Oc2ccc(C)cc2C)c(C)c1,outcome,[2],inactive
same,outcome,[3],inactive
same,outcome,[10],inactive
same,outcome,[4],inactive
same,outcome,[5],inactive
same,outcome,[6],inactive
same,AC50,[7],25.9 µM (active)
CN(CCCC(O)c1cccnc1)N=O (configuration not stated),outcome,[1],inactive
same,outcome,[3],inactive
same,outcome,[10],inactive
same,outcome,[9],inactive
same,outcome,[4],inactive
same,outcome,[5],inactive
same,outcome,[6],inactive
same,outcome,[7],inactive
